SMN2 splice enh = increases expression of the SMN2 splice variant; HEK293 SMN2-luciferase splicing reporter, luminescence, 30-36 h; Potency, µM (highest dose often 46.1 µM), for inactives: top-dose activity change, positive = activation, actives largely listed as activators; 210,000 tested, 2.8% active; AID 1458; note: % of control where 0% means no effect; nearly all actives have a fitted effect of over 55% in size
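qHTS luciferase splicing reporter: luminescence rises when SMN2 exon 7 is included in transfected HEK293 cells. Compound exposure lasted 30-36 h at 37C, with 4.5 mM final sodium butyrate as control, followed by a ONE-Glo read.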
ELG1 genotoxic = inducers of genotoxicity in HEK293T ELG1-luciferase cells. Potency, µM (titrated, usually from 46 µM), for the others: top-dose activity change, positive = activation, most hits filed as activators. HEK293T ELG1-luciferase reporter, luminescence, 16 h. 330,000 tested, 1.3% active; note: % of control where 0% means no effect; nearly all actives have a fitted effect of over 60% in size
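HEK293T cells expressing luciferase-tagged ELG1 were treated with compound or DMSO for 16 hr at 37°C. Luciferase activity was then read after 30 min with ONE-Glo at room temperature; rising signal flags genetic stress.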
Rab9 promoter act = Rab9 promoter activation; Huh7 Rab9 promoter-luciferase reporter, luminescence, 24 h; Potency, µM (top dose mostly 9.22 µM), inactives show at the highest dose activation, negative = inhibition, actives largely listed as activators; 320,000 tested, 2.8% active; AID 485297; note: % of control where 0% means no effect; nearly all actives have a fitted effect of over 60% in size
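Using Huh7 cells stably transfected with Rab9 promoter–luciferase, compounds were incubated 24 h at 37 °C, 5% CO2; luciferase luminescence was read 10 min after reagent addition.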
FLuc counter = firefly luciferase modulation, counter-screen for miR-21 project; P08659; purified FLuc, Km substrates, luminescence inhibition; Potency, µM (highest dose often 57.5 µM), for inactives: top-dose activity change, negative = inhibition, most hits filed as inhibitors; 360,000 tested, 6.9% active; AID 588342;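 note: plate controls were vehicle for no effect and reference inhibitor for full effect; nearly all actives have a fitted effect of over 55% in size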
Target sequence (P08659 whole entry, looked up): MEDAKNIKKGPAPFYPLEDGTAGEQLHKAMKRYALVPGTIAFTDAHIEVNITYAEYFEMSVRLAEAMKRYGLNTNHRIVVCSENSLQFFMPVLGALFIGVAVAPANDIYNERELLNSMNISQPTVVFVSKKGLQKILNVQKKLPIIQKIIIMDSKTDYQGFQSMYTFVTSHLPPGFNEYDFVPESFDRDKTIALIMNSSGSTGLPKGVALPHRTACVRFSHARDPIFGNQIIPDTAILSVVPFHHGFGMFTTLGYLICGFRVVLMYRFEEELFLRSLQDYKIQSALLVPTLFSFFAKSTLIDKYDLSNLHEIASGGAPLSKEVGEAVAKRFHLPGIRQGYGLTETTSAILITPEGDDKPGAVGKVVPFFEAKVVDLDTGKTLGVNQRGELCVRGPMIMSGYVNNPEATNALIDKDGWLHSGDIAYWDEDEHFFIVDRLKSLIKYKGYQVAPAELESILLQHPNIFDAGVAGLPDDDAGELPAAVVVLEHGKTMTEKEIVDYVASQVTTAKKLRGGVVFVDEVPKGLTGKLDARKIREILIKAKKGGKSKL
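Biochemical qHTS of compounds, final roughly 60 µM downward over six points, against 10 nM purified firefly luciferase using Km concentrations of substrates (10 uM D-luciferin, 10 uM ATP) in Tris acetate pH 7.5 buffer; luminescence output.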
NPC1 prom act = activators of NPC1 promoter; 320,000 tested, 2.4% active; AID 485313; Potency, µM (series often up to 9.22 µM), for the others: top-dose activation, most hits filed as activators; Huh7 NPC1 promoter luciferase reporter, 24 h; note: % of control where 0% means no effect; nearly all actives have a fitted effect of over 60% in size
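Huh7 cells stably carrying NPC1 promoter–luciferase, plated in Opti-MEM with 10% FBS for 2 h, were exposed to compound in DMSO for 24 h at 37 °C; luciferase reagent was added for 10 min and luminescence read.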
An asterisk follows results filed as active; ? = inconclusive; . = no result shown; [ ] = dose if it differs, or a comment. Most compounds without a hit are left out; they make up all but 7.5% or so of the library. Calls come from the whole dose curve; as a rule, active = well fitted curve in the direction sought with a large enough effect; inconclusive = small, poorly fitted or top-dose-only effect, or another doubt; inactive = no such curve, though single readings can be large; an effect the other way counts as inactive or inconclusive. Potency is the fitted concentration of half-maximal effect.

SMILES	SMN2 splice enh	ELG1 genotoxic	Rab9 promoter act	FLuc counter	NPC1 prom act
CCOC(=O)CN1C(=O)CC(c2ccccc2)C1=O (stereo not given)	.	1%	-7%	2%	-2%
COc1cccc(N2CCN(C(=O)CCNS(=O)(=O)c3ccc4c(c3)c(=O)n(C)c(=O)n4C)CC2)c1	-38%	5%	-7%	4%	-9%
Cc1cn2c(=O)cc(COC(=O)COc3ccc(C)c(C)c3)nc2s1	.	.	.	4%	.
O=C(O)c1cccc(N/N=C/c2cccnc2)c1	8.9µM*	0%	0.32µM*	2.4µM*	?
CSc1ccccc1OCc1cc(C(=O)NCc2cccc(C)n2)no1	.	?	4µM*	12µM*	2.8µM*
CC(C)(C)c1ccc(C(=O)N/N=C/c2cccc(Cl)c2)cc1	1%	-6%	?	4.8µM*	?
O=C(N/N=C/c1cccc(OC(=O)c2ccco2)c1)c1ccc(F)cc1	7%	?	-4%	3.8µM*	0%
CC(=O)Oc1ccc(-c2csc(Nc3cccc(C)n3)n2)cc1	.	13µM*	?	3.4µM*	2.2µM*
C/C(=N\NC(=O)c1ccc2ccccc2c1)c1cccs1	.	2.1µM*	1µM*	4.3µM*	1.1µM*
CCOc1ccc(OCC)c(-c2c(=O)n(OCc3ccc(C(C)(C)C)cc3)c3ccccc3[n+]2[O-])c1	-6%	-6%	-1%	8.5µM*	-5%
CCOC(=O)c1ccc2nc(NC(=O)c3ccco3)sc2c1	2.2µM*	?	0.71µM*	2.7µM*	0.89µM*
O=C1OCCC1Sc1nnc(-c2cccc(Br)c2)o1 (stereo not given)	25%	0%	0%	?	1%
O=C(Nc1nc2cc3c(cc2s1)OCO3)C1CCCCC1	.	?	1.3µM*	4.8µM*	1.8µM*
C/C=C/c1ccc(OCCn2nnc3ccccc32)c(OC)c1	.	?	?	17µM*	26%
O=C(O)c1cc(-c2ccc3c(c2)OCO3)nc2ccc(Cl)cc12	.	29%	29%	2.4µM*	0%
Cc1cc(C)c(S(C)(=O)=O)c(NN)n1	-8%	5%	-2%	-4%	0%
CCC(NC(=O)CSc1nnnn1C1CC1)c1ccc(Br)cc1 (stereo not given)	.	3%	-5%	9%	-2%
CCCC(=O)Nc1nc(C)c(-c2csc(Nc3ccc(Cl)cc3)n2)s1	?	-7%	4%	?	-3%
CCNS(=O)(=O)c1ccc2nc(NC(=O)c3cccnc3)sc2c1	10%	8%	?	21µM*	24%
CC(C)(C)C1CCc2c(sc(NC(=O)C3CCCO3)c2C(N)=O)C1 (stereo not given)	-16%	1%	-3%	21µM*	-5%
C=C1C=C(C(F)F)n2ncc(C(=O)Nc3ccc(C(C)CC)cc3)c2N1 (stereo not given)	.	.	.	0%	.
Cc1ccn2cc(-c3ccc4c(c3)NC(=O)CO4)nc2c1	5.6µM*	?	0.56µM*	2.4µM*	1.3µM*
Cc1cccc(-c2nc3c(C#N)c[nH]n3c2NC2CCCCC2)c1	.	.	.	0%	.
Cc1ccc(C(=O)/C=C/Nc2ccc(S(=O)(=O)Nc3cc(C)nc(C)n3)cc2)cc1	.	11%	-2%	?	-1%
COc1cc2ncc3c(-c4ccc(C)cc4)nn(-c4ccc(F)cc4F)c3c2cc1OC	.	.	.	3%	.
SMILES	SMN2 splice enh	ELG1 genotoxic	Rab9 promoter act	FLuc counter	NPC1 prom act
O=C(Nc1cccc(S(=O)(=O)NC2=NCCC2)c1)c1ccccc1	.	-1%	.	.	.
Cc1ccc(CNC(=O)C(=O)NCC(c2ccco2)S(=O)(=O)c2ccc(C)cc2)cc1 (stereo not given)	.	.	.	-2%	.
Cn1ccc(NC(=O)c2ccc(Cl)cc2)n1	.	?	19%	?	4%
O=C(Nc1cccc(NC(=O)c2sc3ccccc3c2Cl)c1)c1ccco1	21%	-8%	10%	2.7µM*	12%
C/C(NC(=O)c1cccc(F)c1)=C1/C(=O)C[C@@H]2[C@H]1C2(C)C	6%	?	25%	11µM*	25%
COc1ccc(OCC(=O)Nc2cccc(NC(=O)c3ccco3)c2)cc1	.	-2%	5%	12µM*	6%
COc1cc(NC(=O)NC(C)c2c(-n3cccc3)sc3c2CCN(C)C3)cc(OC)c1 (stereo not given)	.	.	.	2%	.
Cn1c(Cl)c(C(=O)Nc2ccc(Cl)cc2)c2ccccc21	20%	3%	16%	6µM*	?
O=C(N/N=C/c1ccc(O)c(O)c1)NC12CC3CC(CC(C3)C1)C2	.	3%	0%[1.84 µM]	-14%	-6%
Cc1[nH]c2ccccc2c1C(=O)CSc1ccc(Cl)cc1	9%	?	26%	?	23%
O=S(=O)(NCCc1nnc2ccc(SCc3c(F)cccc3Cl)nn12)c1ccccc1	.	.	.	-13%	.
CCCCS(=O)(=O)N1CCc2nc(-c3ccc(OC)cc3C)c3c(c2C1)CO[C@@H](c1ccccc1)C3	0%[9.22 µM]	.	.	.	.
COc1cccc(/C=C/C(=O)c2cccc([N+](=O)[O-])c2)c1OC	-2%	?	-7%	11µM*	9%
CC1(C(=O)O)C=CCN1C(=O)c1ccccc1 (stereo not given)	-7%	-1%	3%	4%	-4%
COc1ccccc1-c1c(C)nn2c(N)c(-c3ccccc3)cnc12	.	0%	15%	19µM*	12%
COc1cccc(CNc2ccc3c(c2)ncn3C(C)C)c1OC	?	14%	4µM*	17µM*	4µM*
C=C(C(C)=O)C(O)c1ccc(Cl)cc1 (stereo not given)	5%	.	.	.	.
Cc1cc(Cl)ccc1Nc1ncccc1C(N)=O	8.9µM*	?	?	15µM*	26%
CCCC(=O)Oc1c(Sc2ccc(Cl)cc2)c(C)nn1-c1ccccc1	-4%	.	.	11µM*	.
Cc1ccc(N(C(=O)c2cccc(C)c2)S(=O)(=O)c2ccc(Cl)cc2)cc1	-2%	.	.	1%	.
O=C(Nc1ccc2c(c1)OCO2)C1CC(c2ccccc2Cl)=NO1 (stereo not given)	15%	?	2.5µM*	2%[2.3 µM]	?
CN(CC(=O)Nc1cccc(F)c1)C(=O)c1ccc2c(c1)OCCO2	.	16%	-5%	?	0%
CC1(C)CC(=O)c2ccc(OCc3ccc([N+](=O)[O-])cc3)cc2O1	.	?	2.5µM*	6µM*	2.5µM*
CCCc1ccc2oc(C(=O)N3CCCC3)c(C)c2c1	.	?	?	21µM*	23%
Cc1c(C(=O)Nc2cccc3cccnc23)oc2ccccc12	3%	18%	?	-18%	26%
CC(=O)c1sc(N/N=C/c2cccc([N+](=O)[O-])c2)nc1C	.	?	?	?	22%
Cc1cccc(C)c1OCC(=O)N(Cc1ccc(N(C)C)cc1)C1CCS(=O)(=O)C1 (stereo not given)	.	0%	-11%	1%	-1%

Screening results deposited in PubChem BioAssay by National Center for Advancing Translational Sciences (NCATS).
